An excerpt weighted towards active compounds, which were near 4% of everything screened.
FGF22 binding – binders of recombinant human FGF22 by thermal shift. Q9HCT0. SYPRO orange fluorescence; percent of sucrose octasulfate shift, DMSO zero. activity (Tm shift, normalised), % at 9.99 µM. 340,000 tested, 1.5% active. AID 651658;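 active = mean Tm shift, scaled 0 neutral to 100 positive control, at about 1.3% or above, every replicate too, limit read from the data; inconclusive = no clear call, values can overlap the other calls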
Target sequence (Q9HCT0 whole entry, looked up): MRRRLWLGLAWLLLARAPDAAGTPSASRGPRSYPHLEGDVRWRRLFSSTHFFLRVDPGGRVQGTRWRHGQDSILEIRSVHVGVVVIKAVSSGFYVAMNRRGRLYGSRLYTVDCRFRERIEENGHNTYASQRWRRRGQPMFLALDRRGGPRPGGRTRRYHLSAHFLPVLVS
DENV2 CPE – protects cells from dengue virus 2 cytopathic effect | DENV2-infected cells, cytopathic effect rescue, plate reader | CPE inhibition, % at 9.99 µM | 350,000 tested, 1.7% active | AID 651640; in the data active = CPE inhibition above about 20%, passing the limit was not always enough; inconclusive = no clear call, values can overlap the other calls; tested in BHK-21 cells;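 also: 0% = median of neutral control wells and 100% = median of positive control wells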
AF4-AF9 inh – inhibitors of human MLL-AF4/AF9 interaction; AlphaScreen, biotin-AF4 peptide binding to FLAG-AF9; inhibition, % at 10 µM; 350,000 tested, 0.47% active; AID 651704; P42568;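 active = every replicate reaching a set inhibition limit, whatever the replicate mean, cut at about 25% in these data; inconclusive = mean inhibition reaches that limit but some replicates miss it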;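 also: 0% = plate neutral control median and 100% = total signal loss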
ERAP1 inh – inhibitors of human ERAP1 aminopeptidase; recombinant ERAP1, Leu-AMC fluorescence, 60 min; inhibition, % at 10.7 µM; 340,000 tested, 0.15% active;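 active = mean replicate inhibition of at least 30%, or all replicates individually reaching that 30% level; inactive = mean below 30% and not every replicate reaching it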;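 also: 0% = neutral control wells and 100% = L-leucinethiol positive control wells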
RAD52 inh – blocks human RAD52 DNA annealing. recombinant RAD52 DNA annealing, FRET fluorescence. AID 651710. 360,000 tested, 0.46% active. inhibition, % at 18.7 µM. P43351;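 active = every replicate showing at least 50% inhibition; inconclusive = mean inhibition at least 50% but not in every replicate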
Target sequence (P43351 whole entry, looked up): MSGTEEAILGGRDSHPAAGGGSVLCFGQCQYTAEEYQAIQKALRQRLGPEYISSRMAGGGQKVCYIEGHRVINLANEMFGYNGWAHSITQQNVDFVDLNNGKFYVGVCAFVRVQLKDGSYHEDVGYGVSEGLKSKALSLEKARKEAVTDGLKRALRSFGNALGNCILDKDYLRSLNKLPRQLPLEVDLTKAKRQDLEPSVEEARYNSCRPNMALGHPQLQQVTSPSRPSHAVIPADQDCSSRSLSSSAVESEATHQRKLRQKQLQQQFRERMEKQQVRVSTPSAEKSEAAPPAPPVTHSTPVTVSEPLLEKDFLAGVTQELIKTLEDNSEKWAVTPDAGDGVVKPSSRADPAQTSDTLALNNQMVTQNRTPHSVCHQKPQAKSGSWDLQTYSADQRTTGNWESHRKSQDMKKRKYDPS
Active calls of the source: *.

C=CCNC(=S)N1CCN(c2ccc([N+](=O)[O-])cc2)CC1 was read as FGF22 binding 0, DENV2 CPE 1, AF4-AF9 inh 1, ERAP1 inh 3 and RAD52 inh -17.
For CCOc1cc(-c2sc(Nc3cc(C)ccc3OC)n[n+]2-c2ccccc2)ccc1OC the results were FGF22 binding 0, AF4-AF9 inh 16, ERAP1 inh 2 and RAD52 inh -16.
COc1ccc(-c2ccc3c(c2)[C@@H]2[C@@H](CCN2C(=O)C2CCC2)[C@H](CO)N3C)cc1 was read as DENV2 CPE inconclusive, AF4-AF9 inh 33* and RAD52 inh 29.
C[C@@H]1CCCCO[C@H](CN(C)C(=O)Nc2cccc3ccccc23)[C@H](C)CN([C@@H](C)CO)C(=O)c2cc(NC(=O)Nc3cccc4ccccc34)ccc2O1 was read as FGF22 binding 0, DENV2 CPE -14, AF4-AF9 inh -6, ERAP1 inh -3 and RAD52 inh 11.
Screening COc1ccc(CN(C)C[C@@H]2Oc3c(NC(=O)Nc4ccc(OC)cc4)cccc3C(=O)N([C@H](C)CO)C[C@H]2C)cc1 returned FGF22 binding 0, DENV2 CPE 42*, AF4-AF9 inh 1, ERAP1 inh -1 and RAD52 inh 8.
`CN(C)CCCNC(=O)C[C@H]1CC[C@@H]2[C@@H](COc3ccc(NC(=O)c4ccc5c(c4)OCO5)cc3C(=O)N2C)O1` gave FGF22 binding 0, DENV2 CPE -7, AF4-AF9 inh -1, ERAP1 inh -1 and RAD52 inh 0.
For C[C@H](CO)N1C[C@H](C)[C@@H](CN(C)Cc2ccc(C(=O)O)cc2)Oc2c(NS(=O)(=O)c3ccccc3)cccc2C1=O the results were FGF22 binding 0, DENV2 CPE 2, AF4-AF9 inh -4, ERAP1 inh 1 and RAD52 inh 10.
Cc1cc(=O)oc2cc(OCC(=O)Nc3ccc(CN4CCOCC4)cc3)c(Cl)cc12 was read as FGF22 binding 0, DENV2 CPE -4, AF4-AF9 inh -1, ERAP1 inh 1 and RAD52 inh -26.
C[C@@H]1CCCCO[C@@H](CN(C)Cc2ccccc2)[C@H](C)CN([C@H](C)CO)C(=O)c2cc(NC(=O)c3ccccc3)ccc2O1 was read as FGF22 binding 0 and DENV2 CPE 24*.
`CC(C)C[C@@H]1CC2=C(C(=O)OC(C)(C)O2)[C@H](CCc2ccccc2)O1` gave FGF22 binding 0, DENV2 CPE 29*, AF4-AF9 inh -22, ERAP1 inh -6 and RAD52 inh -2.
`COc1ccccc1NC(=O)N[C@@H]1CC[C@H](CCn2cc(-c3ccccc3)nn2)O[C@H]1CO` gave FGF22 binding 0, DENV2 CPE 4, AF4-AF9 inh 1, ERAP1 inh 0 and RAD52 inh 8.
`C[C@H](CO)N1C[C@H](C)[C@H](CN(C)Cc2ccc3c(c2)OCO3)Oc2ccc(NC(=O)CCCCCC(=O)Nc3ccccc3N)cc2CC1=O` gave FGF22 binding -1, DENV2 CPE 25*, AF4-AF9 inh -2, ERAP1 inh -2 and RAD52 inh -43.
For COc1ccc(NC(=O)Nc2ccc3c(c2)C(=O)N([C@@H](C)CO)C[C@@H](C)[C@H](CN(C)C(=O)Nc2ccc(C(F)(F)F)cc2)OCCCC[C@H](C)O3)cc1 the results were FGF22 binding 0, DENV2 CPE inconclusive, AF4-AF9 inh -11, ERAP1 inh -6 and RAD52 inh 7.
For Cc1ccc(C=Nc2ccc(N(C)C)cc2)o1 the results were FGF22 binding 0, AF4-AF9 inh 59*, ERAP1 inh 0 and RAD52 inh 16.
`C[C@@H]1CN([C@@H](C)CO)C(=O)c2cc(NC(=O)c3ccncc3)ccc2O[C@@H](C)CCCCO[C@@H]1CN(C)C(=O)Nc1ccc(C(F)(F)F)cc1` gave FGF22 binding -1, DENV2 CPE 55*, AF4-AF9 inh -3, ERAP1 inh -2 and RAD52 inh -15.
Screening Cc1nc2ccc(C(=O)N3c4ccccc4N=C(c4ccc(C(F)(F)F)cc4)C3C(=O)NC(C)(C)C)cc2[nH]1 (stereo not given) returned FGF22 binding 0, DENV2 CPE 37*, AF4-AF9 inh -1, ERAP1 inh 6 and RAD52 inh -11.
Screening COC(=O)CC1C(=O)NCCN1C(=S)Nc1ccccc1Cl (stereo not given) returned FGF22 binding 0, DENV2 CPE 13, AF4-AF9 inh -1, ERAP1 inh -3 and RAD52 inh -9.
Screening COc1ccc(S(=O)(=O)Nc2ccc3c(c2)C(=O)N([C@H](C)CO)C[C@H](C)[C@@H](CN(C)C)O3)cc1 returned FGF22 binding 0, DENV2 CPE 69*, AF4-AF9 inh -3, ERAP1 inh -4 and RAD52 inh -3.
COc1ccc2ccccc2c1/C=N/NC(=O)c1cccc(Br)c1 was read as FGF22 binding 0, DENV2 CPE 7, AF4-AF9 inh 2, ERAP1 inh 1 and RAD52 inh -12.
For COc1ccc2c3c(n(C)c2c1)[C@H](CO)N(C(=O)C1CC1)CC31CCN(Cc2cccc(F)c2)CC1 the results were DENV2 CPE -24, AF4-AF9 inh 26*, ERAP1 inh 1 and RAD52 inh 26.
For Cc1cccc(S(=O)(=O)N2CC[C@@H]3[C@@H](CO)Nc4ccc(C#Cc5cccc(F)c5)cc4[C@@H]32)c1 the results were FGF22 binding 0, DENV2 CPE -3, AF4-AF9 inh -2, ERAP1 inh 0 and RAD52 inh 21.
Cc1noc(C)c1NC(=O)Nc1cccc2c1O[C@H](CN(C)S(=O)(=O)c1ccc(F)cc1)[C@@H](C)CN([C@H](C)CO)C2=O was read as FGF22 binding 0, DENV2 CPE -1, AF4-AF9 inh -2, ERAP1 inh 0 and RAD52 inh -9.
For CN1C(=O)[C@@](O)(c2cn(C)c3ccccc23)c2ccccc21 the results were FGF22 binding 0, DENV2 CPE -7, ERAP1 inh -3 and RAD52 inh -4.
Screening COc1ccccc1NC(=S)N/N=C/c1ccc(O)cc1 returned FGF22 binding 1.5*, DENV2 CPE -2, AF4-AF9 inh 10, ERAP1 inh -3 and RAD52 inh -11.
C[C@@H]1CN([C@@H](C)CO)C(=O)c2cccc(NS(=O)(=O)c3cccs3)c2O[C@H]1CN(C)CC1CCCCC1 was read as FGF22 binding -1, DENV2 CPE 34*, AF4-AF9 inh 0, ERAP1 inh 2 and RAD52 inh -4.
`CN1CCN(C(=O)/C(=C\c2cccnc2)NC(=O)c2cccc(Br)c2)CC1` gave FGF22 binding 1.4*, DENV2 CPE inconclusive, AF4-AF9 inh -9, ERAP1 inh -3 and RAD52 inh -1.

Bioassay records from PubChem BioAssay.
